Source: PubChem BioAssay
Active and inactive are the calls of the source.

Legend:
[1] = tested on: Plasmodium falciparum Sir2 (PF13_0152, Sir2A); test: Plasmodium falciparum Sir2A binding compounds – biochemical, small-molecule microarray, 635 nm fluorescence, primary screen (AID 1098); conditions: fluorescence 635 nm, higher = more signal;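 also: score merges spot fluorescence intensity with its signal-to-noise ratio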
[2] = probe aDKK1 binding to arrayed compounds – biochemical, biotinylated probe, 635/667 nm fluorescence, primary screen (AID 1099); conditions: small-molecule microarray, higher = more signal;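 also: score merges 667nm spot fluorescence with signal to noise across triplicate slides; reference of the scale not given here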
[3] = probe aCHRDL2 binding to arrayed compounds – biochemical, biotinylated probe, 635/667 nm fluorescence, primary screen (AID 1100); conditions: small-molecule microarray, higher = more signal
[4] = change in splice reporter luminescence, either direction, cell-based, HEK293, spliceosome inhibition project, primary screen (AID 1101); conditions: HEK293 splicing luciferase reporter, 24 h, higher = more signal, called active from +8 up or from −8 down;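 also: HEK293 cells carrying a splicing-competent luciferase reporter gene; test concentration not given here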
[5] = target: Fibroblast growth factor 10 (Homo sapiens) (UniProt O15520); test: compounds binding fibroblast growth factor 10 – biochemical, small-molecule microarray, 635 nm fluorescence, primary screen (AID 1102); conditions: FGF10 binding, fluorescence 635 nm, higher = more signal
Sequence of Fibroblast growth factor 10 (Homo sapiens) (O15520 whole entry, looked up): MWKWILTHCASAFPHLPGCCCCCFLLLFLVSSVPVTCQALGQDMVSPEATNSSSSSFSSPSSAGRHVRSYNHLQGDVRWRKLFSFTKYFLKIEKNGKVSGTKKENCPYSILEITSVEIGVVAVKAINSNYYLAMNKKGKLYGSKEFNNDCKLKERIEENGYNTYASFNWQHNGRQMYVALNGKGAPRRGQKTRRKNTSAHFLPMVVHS

[6] = tested on: glycogen synthase kinase-3 (GSK3A per assay name; protocol says GSK3B); test: compounds binding glycogen synthase kinase-3 – biochemical, small-molecule microarray, 635 nm fluorescence, GSK3A, primary screen (AID 1103); conditions: fluorescence 635 nm, higher = more signal; also: the record names both GSK3A and GSK3B
[7] = target: Epidermal growth factor receptor (Homo sapiens) (UniProt P00533); test: compounds binding epidermal growth factor receptor – biochemical, small-molecule microarray, 635 nm fluorescence, primary screen (AID 1104); conditions: EGFR binding, higher = more signal;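 also: score merges 667 nm emission intensity with spot signal to noise over triplicate slides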
Sequence of Epidermal growth factor receptor (Homo sapiens) (P00533 whole entry, looked up): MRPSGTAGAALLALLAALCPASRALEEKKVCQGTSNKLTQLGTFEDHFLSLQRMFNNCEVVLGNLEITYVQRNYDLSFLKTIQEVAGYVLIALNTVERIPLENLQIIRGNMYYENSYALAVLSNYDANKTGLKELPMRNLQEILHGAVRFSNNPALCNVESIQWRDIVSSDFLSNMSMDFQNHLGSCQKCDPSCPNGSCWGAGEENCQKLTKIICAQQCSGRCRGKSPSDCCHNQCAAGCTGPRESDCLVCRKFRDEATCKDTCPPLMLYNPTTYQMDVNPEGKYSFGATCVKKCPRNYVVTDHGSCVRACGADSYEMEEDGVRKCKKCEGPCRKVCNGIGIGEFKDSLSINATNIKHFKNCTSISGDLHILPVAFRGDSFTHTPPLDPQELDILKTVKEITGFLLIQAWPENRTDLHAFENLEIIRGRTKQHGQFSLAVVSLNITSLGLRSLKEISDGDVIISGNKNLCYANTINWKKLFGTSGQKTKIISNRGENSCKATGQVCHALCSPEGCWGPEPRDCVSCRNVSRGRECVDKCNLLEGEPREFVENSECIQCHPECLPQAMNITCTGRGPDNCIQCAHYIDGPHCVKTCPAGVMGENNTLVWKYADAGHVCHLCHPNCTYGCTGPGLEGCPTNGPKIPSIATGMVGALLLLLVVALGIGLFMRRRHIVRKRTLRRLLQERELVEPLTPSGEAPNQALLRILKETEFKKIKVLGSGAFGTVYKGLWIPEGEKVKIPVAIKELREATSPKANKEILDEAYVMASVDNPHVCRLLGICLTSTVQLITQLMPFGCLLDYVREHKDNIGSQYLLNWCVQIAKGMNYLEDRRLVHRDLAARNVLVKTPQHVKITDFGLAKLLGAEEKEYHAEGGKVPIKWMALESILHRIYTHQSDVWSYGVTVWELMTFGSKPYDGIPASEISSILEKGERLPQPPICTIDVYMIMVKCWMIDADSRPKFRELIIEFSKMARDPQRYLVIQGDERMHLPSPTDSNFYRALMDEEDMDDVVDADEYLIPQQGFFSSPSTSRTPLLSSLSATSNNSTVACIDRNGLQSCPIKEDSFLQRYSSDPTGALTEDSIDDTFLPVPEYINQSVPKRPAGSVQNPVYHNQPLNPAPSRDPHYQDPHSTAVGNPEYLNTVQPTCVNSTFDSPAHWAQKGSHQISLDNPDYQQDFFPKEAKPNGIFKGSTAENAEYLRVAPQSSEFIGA

[8] = target: Follistatin-related protein 3 (Homo sapiens) (UniProt O95633); test: compounds binding follistatin-related protein 3 – biochemical, small-molecule microarray, 635 nm fluorescence, primary screen (AID 1105); conditions: FSTL3 binding, higher = more signal;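 also: score merges emission near 667 nm and signal to noise per printed spot across three slides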
Sequence of Follistatin-related protein 3 (Homo sapiens) (O95633 whole entry, looked up): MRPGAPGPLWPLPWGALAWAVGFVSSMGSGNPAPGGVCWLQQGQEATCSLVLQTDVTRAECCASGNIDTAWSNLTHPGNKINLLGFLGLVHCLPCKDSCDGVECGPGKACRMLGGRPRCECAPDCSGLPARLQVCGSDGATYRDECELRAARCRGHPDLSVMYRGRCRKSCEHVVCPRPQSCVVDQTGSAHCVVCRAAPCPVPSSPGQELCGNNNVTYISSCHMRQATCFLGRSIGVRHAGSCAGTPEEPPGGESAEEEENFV

[9] = target: Dickkopf-related protein 1 (Homo sapiens) (UniProt O94907); test: small molecules binding DKK1 protein – biochemical, small-molecule microarray, 635 nm fluorescence scan, primary screen (AID 1106); conditions: higher = more signal;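 also: score merges emission near 667 nm with signal to noise over three replicate slides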
Sequence of Dickkopf-related protein 1 (Homo sapiens) (O94907 whole entry, looked up): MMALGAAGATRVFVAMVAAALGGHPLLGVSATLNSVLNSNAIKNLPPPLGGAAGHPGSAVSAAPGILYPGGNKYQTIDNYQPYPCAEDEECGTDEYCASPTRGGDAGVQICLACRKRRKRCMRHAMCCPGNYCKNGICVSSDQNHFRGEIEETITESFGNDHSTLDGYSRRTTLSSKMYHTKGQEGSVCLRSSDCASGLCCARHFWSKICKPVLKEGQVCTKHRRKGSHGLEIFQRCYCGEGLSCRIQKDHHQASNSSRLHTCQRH

[10] = tested on: Inhibin beta A chain (activin A); test: small molecules binding activin A – biochemical, small-molecule microarray, 635 nm fluorescence scan, primary screen (AID 1107); conditions: INHBA, higher = more signal;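 also: mouse activin A protein probed at 4.33 µg/mL on printed slides; score merges bound-protein fluorescence near 667 nm with spot signal-to-noise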

Row | Structure (SMILES) | composite z-score [1] | composite z-score [2] | composite z-score [3] | z-score [4] | composite z-score [5] | composite z-score [6] | composite z-score [7] | composite z-score [8] | composite z-score [9] | composite z-score [10]
1 | O=C1C2=CC[C@H]3C(=O)N(c4ccc(F)cc4F)C(=O)[C@H]3[C@H]2[C@H](O)[C@@H]2O[C@H]12 | 0.305 | -0.378 | -0.778 | -0.35 (inactive) | 0.472 | 0.578 | 0.347 | 0.453 | 0.658 | -0.172
2 | CCOC(=O)CCN1C(=O)[C@H]2[C@H]3[C@H](O)[C@H](O)CC(=NOCC=C(C)CCC=C(C)C)[C@H]3CC[C@H]2C1=O | -0.319 | 0.28 | -0.154 | 0.0511 (inactive) | 0.245 | -0.709 | 0.52 | -0.789 | -0.185 | -1.82
3 | C[C@@H]1C=CCC(=O)OC[C@H](C)C(=O)N[C@@H](Cc2ccccc2)C(=O)OC1 | -0.0137 | -0.526 | -0.683 | -1.03 (inactive) | 0.3 | -0.0825 | 0.643 | 0.582 | 0.909 | -0.289
4 | CC(=O)OC[C@H]1O[C@H](CC=NOC[C@@H](O)[C@H]2O[C@@H]3OC(C)(C)O[C@@H]3[C@H]2O)C=C[C@@H]1OC(C)=O | 0.8 | -0.0771 | -0.351 | -0.136 (inactive) | 0.771 | 0.529 | 0.317 | 0.451 | 0.375 | -0.115
5 | CC(=O)OC[C@H]1O[C@H](CC=NOCC[C@@H]2C=C[C@H](OC(C)=O)[C@@H](COC(C)=O)O2)C=C[C@@H]1OC(C)=O | 0.892 | 0.771 | -0.752 | 0.525 (inactive) | 1.08 | 0.93 | 0.914 | 0.716 | 0.864 | 0.103
6 | CC(C)CON=C1C[C@@H](O)[C@@H](O)[C@@H]2[C@@H]3C(=O)N(c4ccc(F)cc4F)C(=O)[C@@H]3CC[C@@H]12 | 0.622 | -0.153 | -0.462 | -0.817 (inactive) | 0.585 | 0.598 | 0.321 | 0.598 | 0.289 | -0.287
7 | COCC#Cc1ccc([C@@H]2N[C@H](C(=O)O)CC[C@H]2C)cc1 | -0.331 | 0.159 | -0.0016 | -1.63 (inactive) | 0.129 | 0.223 | 0.362 | 0.246 | 0.302 | 0.784
8 | CCOC(=O)[C@H](Cc1ccccc1)NC(=O)CCC1CC(OC(=O)NCCc2ccc(F)cc2)CC2(CCCC(COC(=O)NCc3cccc(C(F)(F)F)c3)O2)O1 (stereo not given in full) | 0.863 | -0.139 | -0.311 | -0.891 (inactive) | 0.904 | 1.06 | 0.818 | 0.786 | 0.484 | -0.335
9 | CSCC[C@@H]1NC(=O)CC=C[C@@H](C)COC(=O)[C@H](C)COC1=O | 0.926 | -0.641 | -2.03 | -0.841 (inactive) | 1.49 | 0.781 | 1.67 | 1.23 | 2.31 | -2.83
10 | CO[C@@H]1[C@H](O)CO[C@H]1C=Cc1ccccc1 | 1.55 | -0.261 | -0.41 | -0.0979 (inactive) | 0.961 | -0.135 | 0.0571 | 0.211 | 0.365 | 0.512
11 | C[C@H]1CC[C@H]2C(=O)O[C@H](CO)CN2[C@@H]1c1ccc(Br)cc1 | -0.233 | -0.198 | -0.372 | -0.202 (inactive) | -0.111 | -0.348 | 0.0844 | -0.378 | -0.106 | 0.829
12 | CCCNC(=O)OC[C@H]1O[C@H](CCON=C2C[C@@H](O)[C@@H](O)[C@@H]3[C@@H]4C(=O)N(CC)C(=O)[C@@H]4CC[C@@H]23)C=C[C@@H]1Oc1ccc(OC)cc1 | 0.874 | -0.04 | -0.39 | 0.264 (inactive) | 0.55 | 1.05 | 0.611 | 1.07 | 1.35 | 0.157
13 | COC(=O)[C@H](C)NC(=O)CCC1CC(OC(=O)NCc2cccc3ccccc23)CC2(CCCC(COC(=O)NCCc3ccccc3OC)O2)O1 (stereo not given in full) | 0.906 | -0.0471 | -0.433 | -0.105 (inactive) | 1.23 | 1.12 | 0.454 | 1.25 | 0.686 | -0.267
14 | CC(CCN1CCCc2nc(C)c(C)cc21)=NO[C@@H](C)c1cn([C@H](CO)Cc2ccccc2)nn1 | 0.531 | -0.264 | -0.388 | 0.867 (inactive) | 0.817 | 0.471 | 0.666 | 0.698 | 0.928 | 1.19
15 | COc1cccc([C@H](O)Cn2cc(-c3ccc(CON=C(C)C)cc3)nn2)c1 | -0.548 | -0.122 | -0.0514 | 0.62 (inactive) | 0.155 | -0.559 | -0.392 | -0.549 | -0.115 | 0.575
16 | COC(=O)CC=C[C@@H](C)[C@@H](C=NOC(C)CN1CCCCc2nc(C)c(C)cc21)OC (stereo not given in full) | 0.519 | -0.343 | -0.613 | 0.854 (inactive) | -0.285 | 0.959 | 0.686 | 0.975 | 1.33 | 1.19
17 | Cc1cc2c(nc1C)CCCCN2CC(O)CN1CCCc2nc(-c3ccc(Br)cc3)ccc21 (stereo not given) | 0.704 | -0.0514 | -0.332 | 0.0168 (inactive) | 0.874 | 0.62 | 0.597 | 1.21 | 0.446 | 0.481
18 | COCCNC(=O)OCC1CCCC2(CC(OC(=O)NCc3cccc4ccccc34)CC(CCC(=O)N[C@@H](C)C(=O)OC)O2)O1 (stereo not given in full) | 0.798 | -0.252 | -0.589 | -0.674 (inactive) | 1.06 | 1.22 | 0.709 | 0.781 | 0.735 | -0.0341
19 | C=CC[C@@H]1C=C[C@H](ON=C2C[C@@H](O)[C@@H](O)[C@@H]3[C@@H]4C(=O)N(CC)C(=O)[C@@H]4CC[C@@H]23)[C@@H](CO)O1 | -0.487 | -0.428 | -0.562 | -1.2 (inactive) | 0.156 | -0.653 | -0.0239 | -0.339 | 0.106 | 0.535
20 | CC(=O)OC[C@H]1O[C@H](CC=NO[C@H](C)c2cn([C@@H]3COC[C@H]3O)nn2)C=C[C@@H]1OC(C)=O | 0.197 | -0.185 | -0.434 | -1.06 (inactive) | 0.172 | 0.0915 | 0.476 | 0.255 | 1.1 | 0.257
21 | CC(C)[C@@H](OCc1ccccc1)[C@H](C)C=NO[C@H](C)c1cn([C@@H]2COC[C@H]2O)nn1 | 0.385 | -0.492 | -0.511 | 0.0201 (inactive) | 0.457 | 1.08 | 0.556 | 0.448 | 0.0939 | -1.31
22 | CON(C)C(=O)c1nnc2c(n1)[nH]c1ccccc12 | 0.214 | 0.256 | -0.0786 | -0.562 (inactive) | 0.692 | 0.217 | 0.319 | 0.651 | 0.377 | 0.221
23 | CCN1C(=O)[C@H]2[C@@H]3C(=CC[C@H]2C1=O)C(=O)[C@H]1O[C@H]1[C@H]3O | 0.641 | -0.409 | -0.722 | 17 (active) | 1.06 | 1.11 | 0.827 | 1.28 | 1.17 | 0.065
24 | CO[C@H]1COC(=O)CCC[C@H](C)[C@@H](OC)COC(=O)CC=C[C@@H]1C | 0.981 | -0.26 | -0.811 | -1.05 (inactive) | 0.267 | 0.278 | 0.711 | 0.319 | 0.846 | 0.691
25 | CC(C)=CCCC(C)=CCON=C1C[C@@H](O)[C@@H](O)[C@@H]2[C@@H]3C(=O)N([C@@H](C)c4ccccc4)C(=O)[C@@H]3CC[C@@H]12 | 0.277 | -0.213 | -0.572 | -0.168 (inactive) | 0.461 | 0.598 | 0.407 | 0.319 | 0.134 | 0.521
26 | COC(=O)[C@@H]1CC[C@H](C)[C@@H](c2ccc(Br)cc2)N1C[C@H](O)CN=[N+]=[N-] | 0.0722 | -0.234 | 0.0248 | -0.812 (inactive) | 0.248 | -0.154 | 0.385 | -0.347 | -0.148 | 0.616
27 | CCOC(=O)[C@H](CC(C)C)NC(=O)CCC1CC(OC(=O)NCCc2ccc(F)cc2)CC2(CCCC(COC(=O)NCc3cccc4ccccc34)O2)O1 (stereo not given in full) | 0.66 | -0.0464 | -0.224 | -1.61 (inactive) | 0.176 | 0.121 | 0.55 | 0.135 | 0.678 | -0.583
28 | CCOC(=O)[C@H](CC(C)C)NC(=O)CCC1CC(OC(=O)NCCc2ccc(F)cc2)CC2(CCCC(COC(=O)NCc3cccc(C(F)(F)F)c3)O2)O1 (stereo not given in full) | 0.581 | -0.211 | -0.51 | 0.478 (inactive) | 1.39 | 0.733 | 0.29 | 0.814 | 0.532 | -0.257
29 | C[C@H]1CC[C@@H](C(=O)O)N[C@@H]1c1ccc(C#Cc2ccccc2)cc1 | 0.194 | 0.0274 | -0.273 | 0.29 (inactive) | 1.24 | 1.1 | 0.935 | 1.31 | 1.07 | 1.01
30 | CC(C)=NO[C@@H](C)c1cn([C@H](CO)Cc2ccccc2)nn1 | 0.8 | 0.0454 | -0.832 | -0.937 (inactive) | 0.393 | 0.523 | 0.303 | 0.345 | 0.27 | 0.111
